Assay outcomes from PubChem.
Sampled rows, rich in hits. Any-hit rate of the full collection: about 2.3%.
M1 ag parental: nonselective activator or artifact in parental CHO-K1 cells. Fluo-8 calcium fluorescence; scaled to maximal ATP response, vehicle zero. activation, % at 3 µM. actives 0.48% (n = 360,000). AID 602248; in the data active = activation above about 15%;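 note: untransfected CHO-K1 host cells lacking M1 receptor as counterscreen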
M1 PAM parental: counter-screen for M1 PAMs: effect in parental CHO-K1 cells; actives 0.02% (n = 360,000); activation, % at 3 µM; ATP EC20, Fluo-8 calcium fluorescence; 0% at ATP EC20, 100% at ATP max; AID 602247;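 active = activation above the run cutoff, the mean activation of all test compounds plus 3 SD, cut at about 40% in these data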;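 note: peak over basal fluorescence ratio in a 140 s read after ATP addition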
M1 antag: antagonists of human M1 muscarinic receptor | P11229 | CHO-K1 hM1, Fluo-8 calcium fluorescence, ACh EC80 antagonist | inhibition, % at 3 µM | actives 1.3% (n = 360,000) | AID 588852;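 active = percent inhibition above its own plate's cutoff, namely the mean of that plate's compound wells plus 3 SD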;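 note: peak over basal fluorescence ratio during 140 s after agonist addition; 0% = ACh EC80 plus DMSO and 100% = DMSO alone without agonist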
Target sequence (P11229 whole entry, looked up): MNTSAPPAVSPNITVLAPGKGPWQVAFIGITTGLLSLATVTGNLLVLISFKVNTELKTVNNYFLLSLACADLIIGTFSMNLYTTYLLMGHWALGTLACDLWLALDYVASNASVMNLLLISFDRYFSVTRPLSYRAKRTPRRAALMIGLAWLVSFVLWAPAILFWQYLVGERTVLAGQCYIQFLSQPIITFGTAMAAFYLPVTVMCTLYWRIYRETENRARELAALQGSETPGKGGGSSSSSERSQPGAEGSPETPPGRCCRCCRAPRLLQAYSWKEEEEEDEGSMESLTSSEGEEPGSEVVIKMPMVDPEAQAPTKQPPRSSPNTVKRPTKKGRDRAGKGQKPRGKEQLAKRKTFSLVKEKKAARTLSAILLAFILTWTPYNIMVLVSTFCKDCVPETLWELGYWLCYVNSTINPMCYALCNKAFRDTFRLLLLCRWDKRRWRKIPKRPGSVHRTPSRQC
M1 PAM: positive allosteric modulators of human M1 muscarinic receptor; P11229; CHO-K1 hM1, Fluo-8 calcium fluorescence, ACh EC20; 0% = ACh EC20, 100% = maximal ACh; activation, % at 3 µM; actives 0.088% (n = 360,000); in the data active = activation above about 19%, passing the limit was not always enough
CHRM1 agonist: agonists of human M1 muscarinic receptor; P11229; CHO-K1 hM1, Fluo-8 calcium fluorescence, agonist mode; 0% DMSO, 100% acetylcholine EC100; activation, % at 3 µM; actives 0.33% (n = 360,000); AID 588814;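 active = activation above the run's mean compound activation plus 3 SD, cut at about 16% in these data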;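 note: peak over basal fluorescence ratio within a 140 s kinetic read after compound addition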
CHO-K1 Ca antag: nonselective inhibitor or artifact in parental CHO-K1 cells | ATP-induced calcium, Fluo-8 fluorescence | inhibition, % at 3 µM | actives 0.6% (n = 360,000) | AID 602250;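 active = inhibition above a per-plate cutoff, the plate's mean sample inhibition plus 3 SD, cut at about 24% in these data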;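 note: 0% = DMSO plus EC80 ATP and 100% = DMSO alone without ATP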
An asterisk follows results filed as active.

SMILES	M1 ag parental	M1 PAM parental	M1 antag	M1 PAM	CHRM1 agonist	CHO-K1 Ca antag
CN(C(=O)CN1C(=O)/C(=C/c2ccccc2Cl)SC1=S)C1CCS(=O)(=O)C1 (stereo unspecified)	0	10	4	2	1	-10
O=C(c1cccc(-c2ccccc2)c1)N1CC[C@@H](N2CCC(O)CC2)[C@H](O)C1	0	-1	-8	6	-4	1
COc1cccc(Nc2ccc(-n3ccnc3)nn2)c1	15*	14	-9	11	1	-3
Cc1cc2cc(CNC(=O)c3ccc(S(=O)(=O)N(C)C)cc3)ccc2n1C	1	-12	30*	-26	-12	22
CC1=Nc2ccccc2/C1=C/c1nc(-c2ccc(C)s2)oc1O	5	11	29	-4	8	-2
N#CCCn1c(C2CCCCC2)nc2ccccc21	0	-3	3	2	-4	5
COC(=O)c1ccc(CN2CCCC(CO)(Cc3ccc(F)cc3F)C2)cc1 (stereo unspecified)	0	-17	48*	-18	11	5
O=Cc1cn(-c2ccccc2)nc1-c1ccccc1	1	16	-11	7	-5	-13
CCOC(=O)c1c(NC(=O)C2CCCO2)sc(C)c1C (stereo unspecified)	-1	3	47*	-19	-5	-6
O=C(CCl)Nc1cccc2ncccc12	1	18	-11	9	-4	-16
O=C(O)CC(NC(=O)CC(c1ccccc1)c1ccccc1)c1cccc([N+](=O)[O-])c1 (stereo unspecified)	1	2	4	3	-6	-12
Cc1ccc2c(c1)[C@H]1[C@H](CO2)[C@H](c2ccccc2)[C@]2(C)C(=O)Nc3ccc(Cl)cc3C(=O)N12	1	9	35*	-22	-6	-16
O=C(NCc1ccccc1)C(c1ccncc1)N(C(=O)c1csnn1)c1cccc(F)c1 (stereo unspecified)	1	2	7	-11	-2	-6
CCc1nc2ccc(C(=O)Nc3cccc(OCC(=O)N(C)C)c3)cn2c1N(C)C(=O)c1ccncc1	1	10	-19	9	-2	-17
N#Cc1ccc(OCC(=O)OCC(=O)Nc2sccc2C(N)=O)cc1	16*	-9	17	-4	3	-8
CCN(CC(=O)Nc1ccc(S(=O)(=O)N2CCOCC2)cc1)Cc1ccccc1	0	-3	-7	1	-7	7
CCNC(=O)c1cc(Br)ccc1Cl	0	10	8	8	-2	24*
O=C(C1CCOCC1)N1CCCC(N2CCN(c3cccc(C(F)(F)F)c3)CC2)C1 (stereo unspecified)	0	-9	-11	5	-5	-6
CC1(c2ccc(OC(F)F)cc2)NC(=O)N(CC(=O)Nc2ccc3c(c2)OCO3)C1=O (stereo unspecified)	29*	20	17	-5	39*	-14
COc1ccc(-c2sc3cc4c(cc3c2-c2ccc(OCCN3CCCCC3)cc2)OCO4)cc1	1	10	-4	1	-4	-6
O=C(C1CCN(c2nnc(N3CCCC3=O)s2)CC1)N1CCN(c2cccc(C(F)(F)F)c2)CC1	7	0	77*	-24	-2	3
COc1ccccc1C(CNC(=O)c1cccc(NS(=O)(=O)c2ccc(C)c(F)c2)c1)N(C)C (stereo unspecified)	0	5	85*	-27	-8	3
COc1ccc(OC)c(NS(=O)(=O)c2cccc3cccnc23)c1	2	10	-13	8	-4	-4
COc1ccccc1NC(=O)C(C)N(C)Cc1ccc(Cl)s1 (stereo unspecified)	0	48*	-8	5	-4	-16
CNc1cccc(-c2c(OC)cccc2OC)n1	2	20	-3	-2	-9	-9
SMILES	M1 ag parental	M1 PAM parental	M1 antag	M1 PAM	CHRM1 agonist	CHO-K1 Ca antag
O=C(Nc1ccc(Cl)c(Cl)c1)Nc1nccs1	11	-24	27	-11	8	34*
O=C(CSc1ccc(-c2ccccn2)nn1)NCc1ccccc1	4	7	37*	-5	-4	0
O=C1Nc2ccccc2C(=O)N2[C@H](c3ccc(F)cc3)[C@@H]3C(=O)N(Cc4ccccc4)C(=O)[C@@H]3[C@H]12	1	-21	16	8	36*	17
S=C(Nc1ccc(Br)cc1)Nc1ccc2c(c1)OCCO2	3	-15	31*	-11	-1	1
CN(c1ccccc1C(=O)Nc1ccccc1C(=O)NCc1ccco1)S(C)(=O)=O	0	-8	-3	12	1	35*
CN(CC(=O)NC(=O)NCc1ccccc1)CC(=O)Nc1ccc(Cl)c(Cl)c1	6	-8	5	1	0	-6
CCOC(=O)c1csc(-c2snnc2C)n1	17*	10	-10	3	3	0
O=C(O)C1Cn2c(nc3c(c2=O)C2(CCCC2)Cc2ccccc2-3)S1 (stereo unspecified)	0	9	-3	3	-5	-10
CC(=O)Nc1ccc(S(=O)(=O)N2CCN(c3cc(C)ccc3C)CC2)cc1	3	10	-10	0	0	-7
CCCCCCC1CC(CCc2nc(=S)[nH][nH]2)C(=O)O1 (stereo unspecified)	0	4	-2	5	-7	-6
O=C(NCC(c1ccco1)N1CCCC1)c1cccc(NS(=O)(=O)c2ccccc2)c1 (stereo unspecified)	3	9	90*	-27	-8	-2
CC(=O)c1cccc(-c2cnc3c(NC=O)cc(-c4ccc(F)cc4)cn23)c1	2	3	11	1	0	3
Cc1nn(S(=O)(=O)c2cccs2)c(C)c1Sc1ccc([N+](=O)[O-])cc1	4	8	28*	-19	-4	1
CN(C)CCOC(C1CCCCC1)C1CCCCC1	9	36	49*	-20	-5	-17
COc1ccc(OC)c(NC(=O)C(=O)NNC(=O)C23CC4CC(CC(C4)C2)C3)c1	25*	15	-12	7	9	-9
CCOc1cc(C(=O)N2CCCC2)cc(OCC)c1OCC	0	-7	-19	-1	-1	26*
Cc1nc2ccccc2c2c(N)c3ccccc3n12	17*	3	-1	3	-1	1
Cc1c(Cl)cccc1NC(=S)N1CCN(Cc2ccccc2)CC1	1	18	-7	6	19*	-10
CC(=O)c1ccc(S(=O)(=O)NCc2ccc(C(=O)NCC(c3ccccc3)N(C)C)cc2)cc1 (stereo unspecified)	2	6	25*	-30	-11	-14
